Sampled rows, rich in hits. Any-hit rate of the full collection: about 7.5%.
VACV Venus inh: qHTS for Stage-Specific Inhibitors of Vaccinia Orthopoxvirus: Venus Reporter Primary qHTS; Vaccinia virus Venus reporter expression, fluorescence; Potency, µM (doses to about 36.5 µM), for inactives: at the top dose activity change, negative = inhibition, hits mostly inhibitors; hit rate 0.46% among 330,000; AID 720580, 2013; calls by dose curve; tested in A549 cells; also: potency is read from the fitted curve at half-maximal effect; nearly all actives have a fitted effect of over 30% in size
Vaccinia mCherry: qHTS for Stage-Specific Inhibitors of Vaccinia Orthopoxvirus: mCherry Reporter Primary qHTS. Vaccinia virus mCherry reporter infection, fluorescence. Potency, µM (highest dose often 36.5 µM), for the others: at the highest dose activity change, negative = inhibition, hits mostly inhibitors. hit rate 0.63% among 310,000; calls by dose curve; tested in A549 cells; also: potency is read from the fitted curve at half-maximal effect; nearly all actives have a fitted effect of over 35% in size
HCV inh: qHTS Assay for Inhibitors of Hepatitis C Virus (HCV). Huh7.5.1 HCVcc-Cre infection, luciferase reporter, 44 h. Potency, µM (highest dose often 41.8 µM), for inactives: top-dose activity change, negative = inhibition, actives largely listed as inhibitors. hit rate 3.4% among 340,000; also: potency is read from the fitted curve at half-maximal effect
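Compounds are dispensed onto cells plated 4 h earlier at 1,000 per well, with HCVcc-Cre virus (about 0.5 moi) added next. Following 44 h of culture, luminescent signal is measured for 15 sec after 15 min with substrate at room temperature.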
FMDV inh: High Throughput Screening for Foot and Mouth Disease Virus Antivirals. FMDV antiviral cell-based qHTS. Potency, µM (doses to about 57.9 µM), for inactives: at the highest dose activity change, negative = inhibition, most hits filed as inhibitors. hit rate 1.2% among 410,000. AID 1159524, 2015; calls by dose curve; tested in HEK293T cells; also: read-out not given here; potency is read from the fitted curve at half-maximal effect; nearly all actives have a fitted effect of over 45% in size
HCMV antiviral: qHTS Assay for inhibitors of the human cytomegalovirus (HCMV); hit rate 4.5% among 410,000; activity change, negative = inhibition, % at 57.5 µM; HFF cells, HCMV-luciferase reporter, 72 h; hits give low values; in the data active = activity change below about -60%; inconclusive = no clear call, values can overlap the other calls; inactive = above about -39%
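Cell-based, HFFs, 1000 cells/well, 16 h 37C; cpds in DMSO + HCMV-luc, MOI 1 PFU/cell; 72 h 37C; OneGlo luminescence after 5 min RT; norm. to buffer vs Salinomycin 10uM.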
Giardia FBPA inh: qHTS Assay for Inhibitors of Fructose-1,6-bisphosphate Aldolase from Giardia Lamblia; A8B2U2; purified Giardia FBPA; Potency, µM (highest dose often 59.6 µM), for inactives: at the top dose activity, negative = inhibition, hits mostly inhibitors; hit rate 0.71% among 290,000; also: potency is read from the fitted curve at half-maximal effect; nearly all actives have a fitted effect of over 55% in size
Target sequence (A8B2U2 whole entry, looked up): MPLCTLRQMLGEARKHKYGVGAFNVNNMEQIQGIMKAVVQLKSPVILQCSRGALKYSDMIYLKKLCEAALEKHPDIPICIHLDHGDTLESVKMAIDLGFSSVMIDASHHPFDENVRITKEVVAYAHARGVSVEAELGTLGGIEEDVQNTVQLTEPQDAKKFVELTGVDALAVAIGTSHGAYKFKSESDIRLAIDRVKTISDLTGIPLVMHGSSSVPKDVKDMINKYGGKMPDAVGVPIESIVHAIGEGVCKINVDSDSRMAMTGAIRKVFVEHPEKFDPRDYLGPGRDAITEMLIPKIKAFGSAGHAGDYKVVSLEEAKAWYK
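40 nM FBPA preincubated 10 min at RT with compound (up to 57.5 uM final), then substrate plus GAPDH/TPI/NAD/arsenate coupling and diaphorase/resazurin added. Fluorescence read after 20 min at RT, 525/598 nm.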
* marks the source's active call; other numbers are inactive results; i = inactive; u = inconclusive; x = no result given; ! = not confirmed by another sample. Unless noted, calls follow the shape of the dose curve; as a rule, active = well fitted curve in the direction sought with a large enough effect; inconclusive = small, poorly fitted or top-dose-only effect, or another doubt; inactive = no such curve, though single readings can be large; an effect the other way counts as inactive or inconclusive. % is scaled to controls: 0 for no effect and ±100 for the full control effect.

SMILES	VACV Venus inh	Vaccinia mCherry	HCV inh	FMDV inh	HCMV antiviral	Giardia FBPA inh
COc1ccc(CNC[C@H]2O[C@@H](n3ccc(=O)[nH]c3=O)[C@H](O)[C@@H]2O)cc1OC	-11%	i	6.3µM*	-3%	-13	x
O=C(NCc1ccco1)c1ccc2c(=O)n(Cc3ccco3)c(SCC(=O)N3CCCC3)nc2c1	x	x	13µM*	-3%	-24	0%
CCn1cc([N+](=O)[O-])c(C(=O)N2N=C(c3ccc(OC)cc3OC)CC2c2ccccc2O)n1 (stereo not given)	-24%	-2%	-7%	-7%	24	31%
COc1ccc(-c2nc3ccccc3n2Cc2ccc(C)cc2)cc1	-19%	x	u	10%	-33	-1%
O=C1CCC[C@H]2[C@@H](Cc3ccccc3)[C@@H](NS(=O)(=O)Cc3ccccc3)CC[C@]23CCCN13	x	x	x	x	-17	x
O=S(=O)(c1ccc2nc(SCc3cccc(Cl)c3)[nH]c2c1)N1CCOCC1	-14%	u	x	-27%	-38	-27%
CC(C)Cc1nc(N2CCN(C(=O)c3ccco3)CC2)c(C#N)c2c1CCCC2	x	x	10µM*	u	0	1%
COc1ccc(-c2cc3nc(C)cc(-c4ccc(OC)cc4)n3n2)cc1	x	x	10µM*	-3%	20	3%
O=C(CSc1nc2nc(-c3cccs3)cc(C(F)(F)F)c2c(=O)[nH]1)Nc1ccc(F)c(F)c1	u	-24%	u	u	-97*	15%
COc1ccc(C(=O)N2CCN(Cc3ccc4c(c3)OCO4)CC2)cc1[N+](=O)[O-]	-13%	-29%	u	-15%	-83*	8%
CCOC(=O)c1cnc(-n2nc(C)cc2C)nc1NCc1ccccc1	u	u	u	28µM*	-73*	-1%
CC1(C)CC23C(=O)CCC(O)C2(C)CCC13 (stereo not given)	-7%	-4%	x	4%	x	-2%
COc1ccc(S(=O)(=O)NCCS(=O)(=O)N2CCN(c3ccccc3F)CC2)cc1	-15%	i	x	10%	-13	x
OCC1CCCN(c2nc3cc4c(cc3cc2CNCc2cccc(C(F)(F)F)c2)OCO4)C1 (stereo not given)	-11%	-12%	x	0%	x	x
CCc1nc2ccc(C(=O)Nc3ccc(OC)c(OC)c3)cn2c1N(C)Cc1cccs1	-18%	-21%	x	-6%	-79*	x
COc1ccc2[nH]c3c4c(ccc3c2c1)C(=O)C=CC4=O	x	x	u	14µM*	81	u
COc1cc(NC(=O)c2ccc(Cl)cc2)c2ncccc2c1	x	x	u	-24%	34	-3%
O=C(CNCc1ccc(F)cc1)Nc1ccc(C(=O)N2CCCCC2)cc1	-11%	i	-12%	3%	-13	-29%
O=C(OCc1cc(=O)n2cc(Br)ccc2n1)C1COc2ccccc2O1 (stereo not given)	x	x	13%	3%	-65*	0%
O=C1Cc2cc(S(=O)(=O)Nc3ccc(N4CCOCC4)cc3)ccc2N1	-8%	-9%	-21%	7%	0	x
CC(C)C[C@H](NC(=O)CN(C)C(=O)[C@H](Cc1ccccc1)NC(=O)[C@H](Cc1ccccc1)NC(=O)[C@H](CCC(N)=O)NC(=O)[C@H](CCC(N)=O)NC(=O)[C@@H]1CCCN1C(=O)[C@H](CCCCN)NC(=O)[C@@H]1CCCN1C(=O)[C@@H](N)CCCN=C(N)N)C(=O)N[C@@H](CCS(C)(=O)=O)C(N)=O	x	x	x	x	x	3%
CC[C@]12CCCN3CCc4c(n(c5ccccc45)C(=O)C1)[C@@H]32	-23%	u	6.3µM*	-25%	47	x
Cc1cc(C(=O)CSc2nc3ccccc3o2)c(C)n1CC1CCCO1 (stereo not given)	-13%	x	u	u	-70*	1%

Compound activity (PubChem BioAssay)
